# Reference: PubChem BioAssay
# The source made the active and inactive calls. Unless noted, no stated cut-off is given here; in the data, active means inhibition above about 80%; inactive means the rest.
# Experiments:
# [1] = LFS_MB_P medulloblastoma growth inhibition, cell-based, chromothripsis tumors, cisplatin or BGB combos (AID 1671449); conditions: LFS_MB_P medulloblastoma cells;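 further: cells exposed for 96 hours; 0% = vehicle DMSO and 100% = killing by high DMSO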
# [2] = HDN33 neuroblastoma growth inhibition, cell-based, chromothripsis tumors, cisplatin or BGB combos (AID 1671450); conditions: HDN33 neuroblastoma cells, stronger effect = higher value;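 further: cells exposed to compound for four days; 0% = vehicle DMSO and 100% = cell killing by high DMSO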
# [3] = ICB984 medulloblastoma cell growth inhibition, synergistic combos for chromothripsis tumors, cisplatin or BGB combos (AID 1671451; call rule not given here;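 further: cells exposed for 96 hours before readout; 0% = vehicle DMSO and 100% = killing by high DMSO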); conditions: ICB984 medulloblastoma cells, drug combinations, stronger effect = higher value
# [4] = LFS_MB_1R medulloblastoma cell growth inhibition, synergistic combos for chromothripsis tumors, cisplatin or BGB combos (AID 1671452); conditions: LFS_MB_1R medulloblastoma cells, stronger effect = higher value;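 further: cells exposed for 96 hours before readout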
# [5] = HTB85 osteosarcoma cell growth inhibition, synergistic combos for chromothripsis tumors, BGB or cisplatin IC20 combos (AID 1671453); conditions: HTB85 osteosarcoma cells, drug combinations, stronger effect = higher value;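 further: cells exposed for 96 hours before readout; 0% = vehicle DMSO and 100% = high DMSO killing control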
# [6] = CRL2098 osteosarcoma cell growth inhibition, synergistic combos for chromothripsis tumors, BGB or cisplatin IC20 combos (AID 1671454); conditions: CRL2098 osteosarcoma cells, drug combinations, stronger effect = higher value;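 further: cells exposed for 96 h before readout; 0% = vehicle DMSO and 100% = killing by high DMSO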
# [7] = HD-MB03 medulloblastoma cell growth inhibition, synergistic combos for chromothripsis tumors, BGB or cisplatin IC20 combos (AID 1671455; in the data active means inhibition above about 83%;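 further: 0% = vehicle DMSO and 100% = high DMSO as cytotoxic control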); conditions: HD-MB03 medulloblastoma cells, stronger effect = higher value
# [8] = UWB1.289 ovarian carcinoma cell growth inhibition, synergistic combos for chromothripsis tumors, BGB or cisplatin combos (AID 1671456); conditions: UWB1.289 ovarian carcinoma cells, stronger effect = higher value;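 further: cells exposed to compound for four days; 0% = vehicle DMSO and 100% = killing by high DMSO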
# [9] = LFS_MB_2R medulloblastoma cell growth inhibition, synergistic combos for chromothripsis tumors, cisplatin combos (AID 1671457); conditions: LFS_MB_2R medulloblastoma cells, stronger effect = higher value;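 further: cells exposed to compound for four days before readout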
# [10] = MDA-MB-436 breast carcinoma cell growth inhibition, synergistic combos for chromothripsis tumors, BGB or cisplatin combos (AID 1671458; call rule not given here;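 further: cells exposed for 96 hours; 0% = vehicle DMSO and 100% = killing by high DMSO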); conditions: MDA-MB-436 breast carcinoma growth inhibition, drug combinations, stronger effect = higher value
# [11] = UWB1.289_BRCA1 ovarian cancer growth, cell-based, BGB or cisplatin combinations (AID 1671459); conditions: UWB1.289 BRCA1 ovarian carcinoma, drug combinations, stronger effect = higher value
# [12] = human astrocyte viability loss, single and combined drugs, cytotoxicity control for chromothriptic childhood tumor combination screen, cell-based, BGB or cisplatin IC20 combos (AID 1671460); conditions: Human astrocytes, drug combinations, stronger effect = higher value;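 further: cells exposed to compounds for 96 hours before viability readout; 0% = vehicle and 100% = killing control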
# [13] = growth inhibition of BT084 medulloblastoma cells, cell-based, ICGC_MB145, cisplatin and BGB IC40 combos (AID 1671461); conditions: drug combinations, stronger effect = higher value;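 further: cells exposed to drugs for 96 hours; 0% = vehicle DMSO and 100% = high DMSO full killing control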
# [14] = growth inhibition of RCMB18 medulloblastoma cells, cell-based, cisplatin and BGB IC40 combos (AID 1671462); conditions: stronger effect = higher value;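 further: cells exposed to compound for four days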
# [15] = growth inhibition of CRL1545 osteosarcoma cells, cell-based, cisplatin and BGB IC20 combos (AID 1671464); conditions: stronger effect = higher value;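 further: cells exposed to compound for 96 hours before readout; 0% = vehicle DMSO and 100% = high DMSO killing control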
# [16] = measured here: combination with BGB IC40, at 0.05 µM
# [17] = measured here: with BGB IC20 combination, at 0.5 µM
# [18] = measured here: with cisplatin IC20 combination, at 0.5 µM
# [19] = measured here: combination with cisplatin, at 0.5 µM
# [20] = measured here: combination with cisplatin, at 5 µM
smiles,measurement,setting,value
O=c1[nH]c(=S)[nH]c2nc(-c3ccccc3)c(-c3ccccc3)nc12,inhibition,"[1]; at 0.5 µM, stronger effect = higher value",-4.47% (inactive)
same,inhibition,"[1]; measured here: combination with BGB IC20, at 0.005 µM",-16.2%
same,inhibition,"[1]; measured here: combination with BGB IC40, at 0.005 µM",-17.7%
same,inhibition,[1]; [16],-55%
same,inhibition,"[1]; measured here: combination with cisplatin, at 0.5 µM, stronger effect = higher value",-17.6%
same,inhibition,"[1]; measured here: combination with cisplatin, at 5 µM, stronger effect = higher value",-30.5%
same,inhibition,"[2]; BGB combo, at 5 µM",-12.8%
same,inhibition,[2]; at 0.5 µM,-3.23% (inactive)
same,inhibition,"[2]; cisplatin combo, at 5 µM",-3.41%
same,inhibition,[2]; [17],-5.44%
same,inhibition,[2]; [18],12.5%
same,inhibition,"[2]; single agent, at 5 µM",8.28%
same,inhibition,"[3]; BGB IC20 combo, at 0.005 µM",-5.97%
same,inhibition,"[3]; BGB IC40 combo, at 0.005 µM",-18.7%
same,inhibition,"[3]; BGB IC40 combo, at 0.05 µM",-15.7%
same,inhibition,[3]; at 0.5 µM,-20.3% (inactive)
same,inhibition,"[3]; cisplatin combo, at 0.05 µM",-19.8%
same,inhibition,"[3]; cisplatin combo, at 0.5 µM",-15.9%
same,inhibition,"[3]; cisplatin combo, at 5 µM",-36.6%
same,inhibition,"[3]; measured here: 5 uM single agent, at 5 µM",8.29%
same,inhibition,[4]; at 0.5 µM,-12.5% (inactive)
same,inhibition,[4]; [16],-14.1%
same,inhibition,[4]; [19],-36.2%
same,inhibition,[4]; [20],-28.2%
same,inhibition,[5]; at 0.5 µM,-2.11% (inactive)
same,inhibition,"[5]; measured here: with BGB IC20, at 0.5 µM",-2.07%
same,inhibition,"[5]; measured here: with BGB IC20, at 5 µM",-2.27%
same,inhibition,"[5]; measured here: with cisplatin IC20, at 0.5 µM",-3.18%
same,inhibition,"[5]; measured here: with cisplatin IC20, at 5 µM",-32%
same,inhibition,"[5]; single agent, at 5 µM",0.689%
same,inhibition,[6]; at 0.5 µM,-39.5% (inactive)
same,inhibition,"[6]; measured here: combination with BGB at IC20, at 0.5 µM",-21.3%
same,inhibition,"[6]; measured here: combination with cisplatin at IC20, at 0.5 µM",-56.3%
same,inhibition,[7]; at 0.5 µM,1.96% (inactive)
same,inhibition,"[7]; measured here: combo with BGB at IC20, at 0.5 µM",-7.2%
same,inhibition,"[7]; measured here: combo with cisplatin at IC20, at 0.5 µM",15.9%
same,inhibition,[8]; at 0.5 µM,8.37% (inactive)
same,inhibition,"[8]; measured here: inhibition with BGB combination, at 0.05 µM",69.6%
same,inhibition,"[8]; measured here: inhibition with cisplatin combination, at 0.05 µM",18.6%
same,inhibition,[9]; at 0.5 µM,-9.62% (inactive)
same,inhibition,[9]; [19],-6.67%
same,inhibition,[9]; [20],4.64%
same,inhibition,[10]; at 0.5 µM,-2.86% (inactive)
same,inhibition,"[10]; measured here: BGB combination, at 0.5 µM",-6.6%
same,inhibition,"[10]; measured here: BGB combination, at 5 µM",-11.7%
same,inhibition,"[10]; measured here: cisplatin combination, at 0.5 µM",0.551%
same,inhibition,"[10]; measured here: cisplatin combination, at 5 µM",-30.7%
same,inhibition,"[11]; BGB combination, concentration series, at 5 µM",8.97%
same,inhibition,[11]; at 0.5 µM,3.94% (inactive)
same,inhibition,"[11]; cisplatin combination, concentration series, at 5 µM",-14.9%
same,inhibition,[12]; at 0.5 µM,4.94% (inactive)
same,inhibition,"[12]; measured here: combo with BGB IC20, at 0.5 µM",4.6%
same,inhibition,"[12]; measured here: combo with cisplatin IC20, at 0.5 µM",-1.31%
same,inhibition,[13]; at 0.5 µM,-2.6% (inactive)
same,inhibition,"[13]; cisplatin combination, at 0.5 µM",-10.5%
same,inhibition,"[13]; cisplatin combination, at 5 µM",0.186%
same,inhibition,"[13]; measured here: BGB IC40 combination 0.05 uM, at 0.05 µM",-24.1%
same,inhibition,"[13]; single agent, at 5 µM",0.55%
same,inhibition,[14]; at 0.5 µM,-2.13% (inactive)
same,inhibition,"[14]; cisplatin combo, at 5 µM",-6.02%
same,inhibition,"[14]; measured here: BGB IC40 combination, at 0.05 µM",-12.2%
same,inhibition,[14]; [19],41.9%
same,inhibition,"[14]; single agent, at 5 µM",-34.1%
same,inhibition,[15]; at 0.5 µM,-17.1% (inactive)
same,inhibition,[15]; [17],-18.6%
same,inhibition,[15]; [18],-18.2%
same,inhibition,"[15]; single agent, at 0.05 µM",-5.63%
same,inhibition,"[15]; single agent, at 5 µM",-50.2%
